Compound activity from PubChem.
Compounds with a hit are over-represented: about 2% of the library has one in this group of screens.
ADAM10 inh: inhibitors of human ADAM10. recombinant ADAM10, EDANS/DABCYL FRET peptide cleavage, 3 h. O14672. 0.62% of 370,000 active. inhibition, % at 7 µM;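 active means inhibition above a per-campaign cutoff equal to the mean of compounds falling between control-based bounds plus 3 SD, cut at about 20% in these data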
NPR2 activator: GC-B (human) receptor activation; P20594; HEK293-GC-B cells, CNP EC30, cGMP TR-FRET; 0% at EC30 CNP, 100% saturating CNP; activation, % at 10 µM; 0.11% of 370,000 active;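 active means activation at 10 µM reaching about 35% in either raw or pattern-adjusted values, limit read from the data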
ADAM17 inh: ADAM17 inhibition, QFRET primary screen | P78536 | recombinant ADAM17, EDANS/DABCYL FRET peptide cleavage | inhibition, % at 6.95 µM | 0.83% of 370,000 active;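 active means inhibition above the mean of compounds lying between control limits plus 3 SD, set per campaign, cut at about 8.5% in these data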
FAS-TE inh: blocks the thioesterase domain of human fatty acid synthase. P49327. recombinant FAS-TE, OMFH fluorogenic substrate, fluorescence endpoint. inhibition, % at 15 µM. 0.67% of 360,000 active. AID 602261;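 active means compounds whose normalised, plate-corrected inhibition of enzyme fluorescence in the single-dose primary screen is 50% or more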
NPR1 activator: GC-A (human) enzyme activation. HEK293 GC-A cells, cGMP TR-FRET, EC30 ANP; 0% at EC30 ANP, 100% saturating ANP. activation, % at 10 µM. P16066. 0.14% of 370,000 active; in the data active means activation above about 40%
Target sequence (P16066 whole entry, looked up): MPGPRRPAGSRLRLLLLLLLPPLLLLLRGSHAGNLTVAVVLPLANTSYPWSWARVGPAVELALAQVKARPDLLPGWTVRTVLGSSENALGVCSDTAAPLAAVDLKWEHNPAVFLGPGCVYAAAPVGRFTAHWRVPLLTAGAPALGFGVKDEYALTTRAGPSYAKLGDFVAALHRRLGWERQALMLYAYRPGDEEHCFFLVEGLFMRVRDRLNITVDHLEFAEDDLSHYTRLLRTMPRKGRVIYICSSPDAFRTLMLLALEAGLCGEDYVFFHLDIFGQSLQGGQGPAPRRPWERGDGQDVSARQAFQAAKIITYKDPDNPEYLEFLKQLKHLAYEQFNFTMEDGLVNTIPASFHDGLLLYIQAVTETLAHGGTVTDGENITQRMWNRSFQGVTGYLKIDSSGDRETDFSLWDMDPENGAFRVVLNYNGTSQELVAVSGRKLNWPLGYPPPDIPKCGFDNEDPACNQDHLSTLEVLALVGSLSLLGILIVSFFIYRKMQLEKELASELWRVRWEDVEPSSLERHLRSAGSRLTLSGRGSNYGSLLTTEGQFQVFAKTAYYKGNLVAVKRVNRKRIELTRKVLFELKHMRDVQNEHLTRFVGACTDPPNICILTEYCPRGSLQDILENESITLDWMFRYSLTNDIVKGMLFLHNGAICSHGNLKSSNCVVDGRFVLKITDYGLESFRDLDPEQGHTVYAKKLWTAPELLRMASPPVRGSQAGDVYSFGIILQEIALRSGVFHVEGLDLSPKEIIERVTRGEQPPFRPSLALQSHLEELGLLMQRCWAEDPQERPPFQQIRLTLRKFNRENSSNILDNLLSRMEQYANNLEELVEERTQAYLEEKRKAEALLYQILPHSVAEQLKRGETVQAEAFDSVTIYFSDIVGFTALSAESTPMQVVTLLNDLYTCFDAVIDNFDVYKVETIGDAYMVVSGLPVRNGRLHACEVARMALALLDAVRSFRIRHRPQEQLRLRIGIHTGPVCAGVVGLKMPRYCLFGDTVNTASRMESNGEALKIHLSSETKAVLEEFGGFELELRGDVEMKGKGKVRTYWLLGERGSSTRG
ADAM10 counter: ADAM10 inhibition, counter-screen for ADAM17 exosite hits; 47% of 2,900 active; inhibition, % at 6.95 µM; shares compounds with ADAM17 inh; recombinant ADAM10, EDANS/DABCYL FRET peptide cleavage, 3 h;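 active means mean inhibition over the triplicate runs exceeds the activity threshold set in the earlier primary screen, cut at about 20% in these data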
ADAM17 confirm: human ADAM17 inhibition, confirmation | shares compounds with ADAM17 inh | recombinant ADAM17, EDANS/DABCYL QFRET peptide cleavage | inhibition, % at 6.95 µM | 65% of 2,900 active | AID 743257;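 active means mean inhibition across replicates above the hit cutoff set in the primary screen, cut at about 8.5% in these data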
Large screens that a line does not name were inactive (follow-up assays come after a bar, where shown).

COC(=O)C1=C(C)NC(C)=C(C(=O)OCC2CCCO2)C1c1cccc(Cl)c1 (centres undefined)	none
CCNc1ccc2noc3c2c1C(=O)c1ccccc1-3	ADAM17 inh 9.0 | ADAM10 counter inactive | ADAM17 confirm inactive
Cc1ccc(N2CCN(C(=O)C3CCC(=O)N(Cc4ccc(Cl)cc4)C3)CC2)c(C)c1 (centres undefined)	ADAM17 inh 8.8 | ADAM10 counter inactive | ADAM17 confirm inactive
COC(=O)C1=C(C)N(Cc2ccc(C(F)(F)F)cc2)C(=NCc2ccc3c(c2)OCO3)NC1c1ccccc1 (centres undefined)	ADAM17 inh 9.6 (no result: FAS-TE inh) | ADAM10 counter inactive | ADAM17 confirm inactive
c1ccc(CSc2nnc(SCc3ccccn3)s2)nc1	ADAM17 inh 9.0 | ADAM10 counter inactive | ADAM17 confirm inactive
CCCCNC(=O)C[C@H]1C[C@@]2(C(=O)OC)C(=C[C@H](C(C)(C)C)O[C@@H]2C)N(Cc2ccc(Cl)cc2Cl)C1=O	none (no result: FAS-TE inh)
O=C(NC1CCCCN(Cc2ccc(Cl)cc2)C1=O)c1cc(-c2ccccc2)no1 (centres undefined)	none (no result: FAS-TE inh)
COC(=O)[C@]12CCCCC=C1N(Cc1ccc(OC)cc1)C(=O)[C@@H]2CC(=O)NCc1cccs1	none (no result: FAS-TE inh)
COc1ccc(CN(CC(O)COCc2ccccc2)S(=O)(=O)c2ccccc2Br)cc1OC (centres undefined)	none
Cc1cc(F)ccc1-c1cc(C(=O)NCc2ccc(C(F)(F)F)cc2)[nH]n1	ADAM17 inh 11 | ADAM10 counter 24 | ADAM17 confirm 13
C#CCN1CC(N(C)CCOC(=O)c2ccc([N+](=O)[O-])cc2)CS1(=O)=O (centres undefined)	none (no result: FAS-TE inh)
CN1C(=O)c2cc(NC(=O)c3ccccc3)ccc2OC[C@H]2O[C@@H](CC(=O)NCC3CC3)CC[C@@H]21	none (no result: FAS-TE inh)
Cn1c(SCC(=O)Nc2ccccc2-c2ccccc2)nnc1-c1cnccn1	none (no result: FAS-TE inh)
Cc1nn(-c2ccccc2)c(N)c1N=Nc1ccccc1	none
CS(=O)c1ccccc1-c1nc(-c2ccc([N+](=O)[O-])cc2)no1 (centres undefined)	ADAM17 inh 11 | ADAM10 counter 22 | ADAM17 confirm inactive
Cc1c(C(=O)NCc2ccccc2)oc2ccc(S(=O)(=O)N3CCC4(CC3)OCCO4)cc12	ADAM17 inh 9.6 | ADAM10 counter inactive | ADAM17 confirm inactive
OC(COC(c1ccc(Cl)cc1)c1ccc(Cl)cc1)CN1CCN(c2ccccn2)CC1 (centres undefined)	ADAM17 inh 9.1 | ADAM10 counter 22 | ADAM17 confirm 13
COc1ccc(-n2nnnc2SCC(=O)c2cccc(OC)c2)cc1	ADAM17 inh 10.3 | ADAM10 counter inactive | ADAM17 confirm inactive
Cc1cccc(C2(c3cccc(C)c3)OC(=O)c3ccccc32)c1	ADAM17 inh 9.6 | ADAM10 counter inactive | ADAM17 confirm 14.8
CCOC(=O)[C@@]12CN(C(=O)OC(C)(C)C)CC=C1N(Cc1ccc(OC)cc1)C(=O)[C@H]2CC(=O)NCCCN1CCCC1=O	none (no result: FAS-TE inh)
COc1ccc(N=Nc2ccc(O)c3ncccc23)cc1	none
O=S(=O)(Nc1ccc(S(=O)(=O)Nc2ccccc2)cc1)c1ccccc1	none
CCN(C(=O)C1=COCCO1)c1nc2c(C)cccc2s1	ADAM17 inh 9.3 | ADAM10 counter inactive | ADAM17 confirm inactive
N#CCOc1ccccc1CNC[C@H]1O[C@@H](n2cnc(C(N)=O)n2)[C@H](O)[C@@H]1O	ADAM17 inh 9.7 | ADAM10 counter inactive | ADAM17 confirm inactive
C[C@H](CO)N1C[C@H](C)[C@@H](CN(C)S(=O)(=O)c2ccccc2)Oc2c(NC(=O)c3ccncc3)cccc2C1=O	ADAM17 inh 11.1 | ADAM10 counter inactive | ADAM17 confirm inactive
CN(C)S(=O)(=O)c1cccc(NC(=O)c2ccc(COc3ccccc3)cc2)c1	ADAM17 inh 9.6 | ADAM10 counter 24.5 | ADAM17 confirm 14.4
O=S(=O)(c1ccccc1)N1CCN=C1SCc1cccc(Cl)c1	ADAM17 inh 9.3 | ADAM10 counter inactive | ADAM17 confirm 9.7
Cc1noc(C)c1NC(=O)Nc1ccc2c(c1)C(=O)N(C)[C@H]1CC[C@H](CC(=O)NCc3ccc(Cl)cc3)O[C@@H]1CO2	none (no result: FAS-TE inh)
CCn1cnc2c1c(=O)n(CC(=O)NCc1ccccc1)c(=O)n2Cc1ccccc1	none
O=C(Cn1nc(-c2ccccc2)ccc1=O)NCCc1cccc(F)c1	none (no result: FAS-TE inh)
C[C@@H]1COc2cccc(N3CCSCC3)c2S(=O)(=O)N1C	none (no result: FAS-TE inh)
CCCCSc1nc(C)cc(SCC(=O)N/N=C/c2cccc(OC)c2O)n1	ADAM17 inh 14 | ADAM10 counter inactive | ADAM17 confirm inactive
CCOc1ccc(NC(=O)CN(C)C(=O)CSCc2ccc(C)cc2)cc1OCC	none
COc1cc(C(=O)NCC(C)(C)CNC(=O)c2cc(OC)c(OC)c(OC)c2)cc(OC)c1OC	none
O=C(COc1ccccc1F)NNC(=O)c1cccc(-n2cccc2)c1	ADAM17 inh 14.7 | ADAM10 counter inactive | ADAM17 confirm inactive
CCCC[C@@H]1CNCCN1CCc1cc(C(F)(F)F)cc(C(F)(F)F)c1	ADAM17 inh 9.0 | ADAM10 counter inactive | ADAM17 confirm inactive
CC1C(=O)N(Cc2cn(CCC3OCCO3)nn2)CCS(=O)(=O)N1Cc1ccc(-c2ccc(F)cc2)cc1 (centres undefined)	ADAM17 inh 10 | ADAM10 counter inactive | ADAM17 confirm inactive
CCOC(=O)[C@@]12CCCC=C1N(CCc1ccc(Cl)cc1)C(=O)[C@H]2CC(=O)NCCCCc1ccccc1	none (no result: FAS-TE inh)
COC(=O)C1CN(Cc2ccccc2)CCS(=O)(=O)N1Cc1cn(Cc2ccc(Cl)cc2)nn1 (centres undefined)	none (no result: FAS-TE inh)
COCCN=c1scc(-c2ccco2)n1/N=C/c1ccc(O)c(O)c1O	none
CN(CC(=O)Nc1cccc(F)c1)C(=O)c1cn(-c2ccccc2)nc1-c1ccc(Cl)cc1	ADAM17 inh 9.4 | ADAM10 counter 27.8 | ADAM17 confirm 17.0
CN(Cc1ccccc1)C(=O)OCc1cn(Cc2c(F)cccc2F)nn1	none (no result: FAS-TE inh)
